Assay results reported in PubChem BioAssay.
Several values for one entry are separate records, joined by “and”; a condition that tells them apart may be missing. Equal entries are not always repeated. Activity calls are given as the source filed them. Unless noted, no stated cut-off is given here; in the data, active means inhibition above about 80%; inactive means the rest.

Key:
[1] = BT084 cell growth, single and combined drugs, ICGC_MB145, cisplatin and BGB IC40 combos (AID 1671461); conditions: BT084 medulloblastoma cells, drug combinations, stronger effect = higher value;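 further: cells exposed to drugs for 96 hours; 0% = vehicle DMSO and 100% = high DMSO full killing control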
[2] = RCMB18 cell growth, single agent and combined, cisplatin and BGB IC40 combos (AID 1671462); conditions: RCMB18 medulloblastoma cells, stronger effect = higher value;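 further: cells exposed to compound for four days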
[3] = CRL1545 cell growth, single agent and combined, cisplatin and BGB IC20 combos (AID 1671464); conditions: CRL1545 osteosarcoma cells, stronger effect = higher value;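 further: cells exposed to compound for 96 hours before readout; 0% = vehicle DMSO and 100% = high DMSO killing control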
[4] = viability loss with induced miR-34 in A549 – imaging, A549 dox-inducible miR-34, nuclei and caspase counts, primary screen (AID 1347080;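 active means compounds whose cell count with miR-34 switched on is under 0.7 times the count with it off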); conditions: A549 miR-34 inducible, Hoechst nuclei count, 48 h
[5] = MELAS cybrid and Rieske KO viability enhancers – cell-based, MELAS cybrids, Rieske KO mouse fibroblasts, CellTiter-Glo, primary screen (AID 1508586;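 active means mean z-score across replicates of 1.96 or higher in either the MELAS or the Rieske mutant cell line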;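 further: z relative to plate mean and SD of compound and empty wells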); conditions: low glucose
[6] = growth inhibition, single agent or in combination, cell-based, chromothripsis tumors, cisplatin or BGB combos (AID 1671449); conditions: LFS_MB_P medulloblastoma cells;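 further: cells exposed for 96 hours; 0% = vehicle DMSO and 100% = killing by high DMSO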
[7] = growth inhibition, single agent and combos, cell-based, chromothripsis tumors, cisplatin or BGB combos (AID 1671450); conditions: HDN33 neuroblastoma cells, stronger effect = higher value;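 further: cells exposed to compound for four days; 0% = vehicle DMSO and 100% = cell killing by high DMSO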
[8] = growth inhibition, single agents and combos, ICB984, cell-based, cisplatin or BGB combos, synergistic combos for chromothripsis tumors (AID 1671451; call rule not given here;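 further: cells exposed for 96 hours before readout; 0% = vehicle DMSO and 100% = killing by high DMSO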); conditions: ICB984 medulloblastoma cells, drug combinations, stronger effect = higher value
[9] = growth inhibition, single agents and combos, LFS_MB_1R, cell-based, cisplatin or BGB combos, synergistic combos for chromothripsis tumors (AID 1671452); conditions: LFS_MB_1R medulloblastoma cells, stronger effect = higher value;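 further: cells exposed for 96 hours before readout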
[10] = growth inhibition, single agents and combos, HTB85, cell-based, BGB or cisplatin IC20 combos, synergistic combos for chromothripsis tumors (AID 1671453); conditions: HTB85 osteosarcoma cells, drug combinations, stronger effect = higher value;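 further: cells exposed for 96 hours before readout; 0% = vehicle DMSO and 100% = high DMSO killing control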
[11] = growth inhibition, single agents and combos, CRL2098, cell-based, BGB or cisplatin IC20 combos, synergistic combos for chromothripsis tumors (AID 1671454); conditions: CRL2098 osteosarcoma cells, drug combinations, stronger effect = higher value;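 further: cells exposed for 96 h before readout; 0% = vehicle DMSO and 100% = killing by high DMSO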
[12] = growth inhibition, single agents and combos, HD-MB03, cell-based, BGB or cisplatin IC20 combos, synergistic combos for chromothripsis tumors (AID 1671455; in the data active means inhibition above about 83%;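 further: 0% = vehicle DMSO and 100% = high DMSO as cytotoxic control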); conditions: HD-MB03 medulloblastoma cells, stronger effect = higher value
[13] = growth inhibition, single agents and combos, UWB1.289, cell-based, BGB or cisplatin combos, synergistic combos for chromothripsis tumors (AID 1671456); conditions: UWB1.289 ovarian carcinoma cells, stronger effect = higher value;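 further: cells exposed to compound for four days; 0% = vehicle DMSO and 100% = killing by high DMSO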
[14] = growth inhibition, single agents and combos, LFS_MB_2R, cell-based, cisplatin combos, synergistic combos for chromothripsis tumors (AID 1671457); conditions: LFS_MB_2R medulloblastoma cells, stronger effect = higher value;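 further: cells exposed to compound for four days before readout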
[15] = growth inhibition, MDA-MB-436, cell-based, BGB or cisplatin combos, synergistic combos for chromothripsis tumors (AID 1671458; call rule not given here;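 further: cells exposed for 96 hours; 0% = vehicle DMSO and 100% = killing by high DMSO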); conditions: MDA-MB-436 breast carcinoma growth inhibition, drug combinations, stronger effect = higher value
[16] = UWB1.289_BRCA1 ovarian cancer growth, cell-based, BGB or cisplatin combinations (AID 1671459); conditions: UWB1.289 BRCA1 ovarian carcinoma, drug combinations, stronger effect = higher value
[17] = drug combination toxicity in non-malignant astrocytes – cell-based, BGB or cisplatin IC20 combos, cytotoxicity control for chromothriptic childhood tumor combination screen (AID 1671460); conditions: Human astrocytes, viability inhibition, drug combinations, at 0.5 µM, stronger effect = higher value;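 further: cells exposed to compounds for 96 hours before viability readout; 0% = vehicle and 100% = killing control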
[18] = cisplatin combination, at 0.5 µM
[19] = measured here: BGB IC40 combination 0.05 uM, at 0.05 µM
[20] = measured here: BGB IC40 combination, at 0.05 µM
[21] = measured here: combination with cisplatin, at 0.5 µM
[22] = measured here: with BGB IC20 combination, at 0.5 µM
[23] = measured here: with cisplatin IC20 combination, at 0.5 µM
[24] = measured here: combination with BGB IC40, at 0.05 µM
[25] = measured here: combination with cisplatin, at 5 µM

SMILES: Cc1cn(C2CC(N=[N+]=[N-])C(CO)O2)c(=O)[nH]c1=O (centres undefined)
- inhibition ([1]; at 0.5 µM): -31.2% (inactive) and -18.3% (inactive)
- inhibition [1, 18]: -20.4% and -7.03%
- inhibition ([1]; cisplatin combination, at 5 µM): -13.7% and 8.51%
- inhibition [1, 19]: -13.5% and -22.4%
- inhibition ([1]; single agent, at 5 µM): -33.2% and -6.84%
- inhibition ([2]; at 0.5 µM): -27.2% (inactive) and -6.41% (inactive)
- inhibition ([2]; cisplatin combo, at 5 µM): -15.6% and -7.21%
- inhibition [2, 20]: -27% and -25%
- inhibition [2, 21]: -39.9% and -10.1%
- inhibition ([2]; single agent, at 5 µM): -41.5% and -29.4%
- inhibition ([3]; at 0.5 µM): -61.3% (inactive) and 13.1% (inactive)
- inhibition [3, 22]: -40.5% and 10%
- inhibition [3, 23]: -75.6% and 14.6%
- inhibition ([3]; single agent, at 0.05 µM): -59.4% and 9.83%
- inhibition ([3]; single agent, at 5 µM): -40.3% and 11.6%

SMILES: COc1ccccc1S(=O)(=O)Nc1ccc2c(c1)CN(C)C(=O)N2
- fold change ([4]; stronger effect = lower value, cell number ratio, induced over uninduced): 1.02 (inactive)
- fold change ([4]; measured here: relative caspase fold change +Dox/-Dox): 0.364
- cell count ([4]; measured here: total cells with miR-34 induction, stronger effect = lower value): 6410
- cell count ([4]; measured here: total cells without miR-34 induction): 6310
- z-score ([5]; MELAS cybrid survival, CellTiter-Glo 48 h, stronger effect = higher value): 0.202 (inactive)
- z-score ([5]; Rieske KO mouse fibroblast survival, CellTiter-Glo 72 h): -0.445
- inhibition ([6]; at 0.5 µM, stronger effect = higher value): -27% (inactive)
- inhibition ([6]; measured here: combination with BGB IC20, at 0.005 µM): -35.7%
- inhibition ([6]; measured here: combination with BGB IC40, at 0.005 µM): -46.6%
- inhibition [6, 24]: -41.2%
- inhibition ([6]; measured here: combination with cisplatin, at 0.5 µM, stronger effect = higher value): -73.8%
- inhibition ([6]; measured here: combination with cisplatin, at 5 µM, stronger effect = higher value): 27.9%
- inhibition ([7]; BGB combo, at 5 µM): 10.4%
- inhibition ([7]; at 0.5 µM): -28.2% (inactive)
- inhibition ([7]; cisplatin combo, at 5 µM): 19.3%
- inhibition [7, 22]: -28.2%
- inhibition [7, 23]: -25.5%
- inhibition ([7]; single agent, at 5 µM): 26.1%
- inhibition ([8]; BGB IC20 combo, at 0.005 µM): 0.625%
- inhibition ([8]; BGB IC40 combo, at 0.005 µM): -32.2%
- inhibition ([8]; BGB IC40 combo, at 0.05 µM): 2.94%
- inhibition ([8]; at 0.5 µM): -27.9% (inactive)
- inhibition ([8]; cisplatin combo, at 0.05 µM): -1.96%
- inhibition ([8]; cisplatin combo, at 0.5 µM): -28%
- inhibition ([8]; cisplatin combo, at 5 µM): -22.2%
- inhibition ([8]; measured here: 5 uM single agent, at 5 µM): -15.3%
- inhibition ([9]; at 0.5 µM): -15.2% (inactive)
- inhibition [9, 24]: -24.6%
- inhibition [9, 21]: -10.4%
- inhibition [9, 25]: 42.8%
- inhibition ([10]; at 0.5 µM): -7.92% (inactive)
- inhibition ([10]; measured here: with BGB IC20, at 0.5 µM): 9.14%
- inhibition ([10]; measured here: with BGB IC20, at 5 µM): 38.2%
- inhibition ([10]; measured here: with cisplatin IC20, at 0.5 µM): -13.9%
- inhibition ([10]; measured here: with cisplatin IC20, at 5 µM): 31.4%
- inhibition ([10]; single agent, at 5 µM): 32.5%
- inhibition ([11]; at 0.5 µM): -31.4% (inactive)
- inhibition ([11]; measured here: combination with BGB at IC20, at 0.5 µM): 0.952%
- inhibition ([11]; measured here: combination with cisplatin at IC20, at 0.5 µM): -85.9%
- inhibition ([12]; at 0.5 µM): -5.44% (inactive)
- inhibition ([12]; measured here: combo with BGB at IC20, at 0.5 µM): -9.22%
- inhibition ([12]; measured here: combo with cisplatin at IC20, at 0.5 µM): -6.26%
- inhibition ([13]; at 0.5 µM): -14.3% (inactive)
- inhibition ([13]; measured here: inhibition with BGB combination, at 0.05 µM): -45%
- inhibition ([13]; measured here: inhibition with cisplatin combination, at 0.05 µM): -24.9%
- inhibition ([14]; at 0.5 µM): -17.7% (inactive)
- inhibition [14, 21]: -4.41%
- inhibition [14, 25]: 24.4%
- inhibition ([15]; at 0.5 µM): -11.9% (inactive)
- inhibition ([15]; measured here: BGB combination, at 0.5 µM): -2.15%
- inhibition ([15]; measured here: BGB combination, at 5 µM): -5.52%
- inhibition ([15]; measured here: cisplatin combination, at 0.5 µM): -32.4%
- inhibition ([15]; measured here: cisplatin combination, at 5 µM): -10.1%
- inhibition ([16]; BGB combination, concentration series, at 5 µM): 37.7%
- inhibition ([16]; at 0.5 µM): -12% (inactive)
- inhibition ([16]; cisplatin combination, concentration series, at 5 µM): 55.6%
- inhibition [17]: 9.7% (inactive)
- inhibition ([17]; measured here: combo with BGB IC20): 13.1%
- inhibition ([17]; measured here: combo with cisplatin IC20): 4.75%
- inhibition ([1]; at 0.5 µM): -13.5% (inactive)
- inhibition [1, 18]: -9.06%
- inhibition ([1]; cisplatin combination, at 5 µM): 15.1%
- inhibition [1, 19]: -35.9%
- inhibition ([1]; single agent, at 5 µM): 28.1%
- inhibition ([2]; at 0.5 µM): -15.3% (inactive)
- inhibition ([2]; cisplatin combo, at 5 µM): 7.58%
- inhibition [2, 20]: -26.3%
- inhibition [2, 21]: -32.4%
- inhibition ([2]; single agent, at 5 µM): 7.98%
- inhibition ([3]; at 0.5 µM): -26.6% (inactive)
- inhibition [3, 22]: -39.9%
- inhibition [3, 23]: -21.9%
- inhibition ([3]; single agent, at 0.05 µM): -32%
- inhibition ([3]; single agent, at 5 µM): 6.08%
